The list is not random: actives were taken first. Their share in the collection is about 19%.
TDP1 block: TDP1 (human) enzyme inhibition; Q9NUW8; 350,000 compounds, 0.28% hits; AID 485290; Potency, µM (top dose mostly 130 µM), without a hit: at the highest dose activity change, negative = inhibition, most hits filed as inhibitors; recombinant TDP1, AlphaScreen DNA substrate cleavage; note: potency is the fitted concentration of half-maximal effect; nearly all actives have a fitted effect of over 40% in size
Target sequence (Q9NUW8 whole entry, looked up): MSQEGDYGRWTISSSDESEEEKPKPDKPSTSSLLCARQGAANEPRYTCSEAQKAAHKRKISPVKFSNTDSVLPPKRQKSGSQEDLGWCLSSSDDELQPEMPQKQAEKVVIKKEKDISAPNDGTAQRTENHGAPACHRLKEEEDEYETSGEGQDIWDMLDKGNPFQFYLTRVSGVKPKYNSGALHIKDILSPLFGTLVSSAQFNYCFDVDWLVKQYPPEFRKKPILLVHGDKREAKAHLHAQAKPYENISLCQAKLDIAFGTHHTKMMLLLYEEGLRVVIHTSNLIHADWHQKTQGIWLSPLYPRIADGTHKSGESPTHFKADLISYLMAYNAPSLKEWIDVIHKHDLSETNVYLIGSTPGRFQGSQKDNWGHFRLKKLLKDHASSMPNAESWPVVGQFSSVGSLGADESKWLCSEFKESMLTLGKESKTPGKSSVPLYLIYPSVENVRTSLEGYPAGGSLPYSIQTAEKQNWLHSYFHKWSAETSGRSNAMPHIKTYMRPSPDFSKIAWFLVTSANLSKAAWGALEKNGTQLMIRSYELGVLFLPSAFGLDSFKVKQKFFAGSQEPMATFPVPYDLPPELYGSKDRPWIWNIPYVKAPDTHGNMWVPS
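AlphaScreen read-out: signal falls as enzyme removes the 3' tyrosine-FITC from a 5'-biotinylated DNA oligo (15 nM, 5 min, RT). Enzyme was E. coli-made recombinant Tdp1 at 1 nM, exposed to compound for 15 min beforehand; beads 10 ug/ml, 10 min.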
IL-1B inflam inh: inhibitors of inflammasome signaling (IL-1 beta secretion); activity change, % at 57.5 µM; AID 743279; THP-1 LPS/ATP IL-1B secretion, AlphaLISA, 16 h; hits give low values; 360,000 compounds, 4.7% hits; in the data active = activity change below about -50%; inconclusive = mostly about -30% to -49%
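THP-1 cells pretreated 1 hr with compounds (up to 57.5 uM final), then stimulated with LPS (250 ng/mL final) plus ATP (1.25 mM final); secreted IL-1B measured by AlphaLISA after 16 hr, decreased signal indicating inhibition.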
TDP1 cell noCPT: qHTS for Inhibitors of human tyrosyl-DNA phosphodiesterase 1 (TDP1): qHTS in cells in absence of CPT; DT40 Tdp1-/- hTDP1 cells, no CPT, ATP luminescence, 48 h; Potency, µM (top dose mostly 46.2 µM), inactives show top-dose activity change, negative = growth inhibition, usual class: inhibitors; 420,000 compounds, 15% hits; note: potency is the fitted concentration of half-maximal effect; nearly all actives have a fitted effect of over 55% in size
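Chicken DT40 Tdp1-/- cells stably complemented with human TDP1 were seeded at 400 cells/well with DMSO in place of 20 nM camptothecin. After compound pinning, cells grew at least 48 hr at 37 °C; viability read by CellTiter-Glo luminescence.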
ELG1 repair inh: blocks ELG1-dependent DNA repair in HEK293T cells | Potency, µM (highest dose often 46.1 µM), without a hit: at the top dose activity change, negative = inhibition, actives largely listed as inhibitors | AID 504467 | HEK293T ELG1-luciferase reporter, luminescence, 16 h; DNA damage induced by 5-fluorouridine | 330,000 compounds, 2.3% hits; note: potency is the fitted concentration of half-maximal effect; nearly all actives have a fitted effect of over 55% in size
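Quantitative HTS, concentration-response format. 2,000 cells/well co-treated with 5-fluorouridine and compound, 16 hr in 5% CO2 at 37 °C; ONE-Glo luminescence read after 30 min.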
Giardia kill: Giardia lamblia killing; activity change, % at 7.66 µM, hits read low; Giardia lamblia trophozoite viability; 340,000 compounds, 0.15% hits; in the data active = activity change below about -80%; inconclusive = between about -30% and that limit;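 note: parasites exposed to compound for two days anaerobically before the ATP read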
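Luminescence from cellular ATP indicates surviving trophozoites (100 cells/well) following 48 hrs anaerobic compound treatment at 37 deg C; signal develops 15-30 min at room temperature.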
TDP1 cell CPT: growth inhibition of DT40 Tdp1-/-;hTDP1 cells with camptothecin (screen for TDP1 inhibitors); chicken DT40 Tdp1-/-;hTDP1 cells + 20 nM CPT, ATP luminescence, 48 h; Potency, µM (titrated, usually from 46.2 µM), for the others: at the highest dose activity change, negative = growth inhibition, actives largely listed as inhibitors; 420,000 compounds, 12% hits; AID 686979; note: potency is the fitted concentration of half-maximal effect; nearly all actives have a fitted effect of over 55% in size
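Cell growth measured by CellTiter-Glo luminescence after a minimum 48 h, 37 C compound exposure with 20 nM CPT in Tdp1-knockout DT40 cells stably expressing hTDP1, seeded 400/well; qHTS titration format.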
An asterisk follows results filed as active; [ ] = remark or other dose. Unless noted, calls come from the whole dose curve; as a rule, active = well fitted curve in the direction sought with a large enough effect; inconclusive = small, poorly fitted or top-dose-only effect, or another doubt; inactive = no such curve, though single readings can be large; an effect the other way counts as inactive or inconclusive. % is set by controls: 0 for no effect and ±100 for the full control effect.

Results for COc1ccc(S(=O)(=O)Nc2cc(Cl)ccc2OC)cc1 ?
TDP1 block: 7.3%; IL-1B inflam inh: 36.3; TDP1 cell noCPT: 2.31µM*; ELG1 repair inh: inconclusive; Giardia kill: -11.9; TDP1 cell CPT: 2.31µM*

What do the screens show for `COc1ccc(N2C(=O)CC(N3CCN(c4ccc(Cl)cc4)CC3)C2=O)cc1` (stereo not given)?
IL-1B inflam inh: -50.6*; TDP1 cell noCPT: 10.9%; ELG1 repair inh: -21.3%; Giardia kill: -11.6; TDP1 cell CPT: 1.7%

What do the screens show for `Cc1ccccc1-c1nc2cc(NC(=O)C3CC3)ccc2o1`?
TDP1 block: 2.8%; IL-1B inflam inh: -14.4; TDP1 cell noCPT: inconclusive; ELG1 repair inh: inconclusive; Giardia kill: 4.3; TDP1 cell CPT: -16.1%

What do the screens show for `OC[C@@H]1[C@@H](c2ccccc2)C(c2cccc(Cl)c2)=NN1c1ccccc1`?
TDP1 block: 25.1µM*; IL-1B inflam inh: inconclusive; TDP1 cell noCPT: 20.6µM*; ELG1 repair inh: inconclusive; Giardia kill: 1.8; TDP1 cell CPT: 20.6µM*

What do the screens show for `CCCCC(=O)Nc1ccccc1CC`?
IL-1B inflam inh: -0.6; TDP1 cell noCPT: -17.2%; ELG1 repair inh: 6.7%; Giardia kill: -11.8; TDP1 cell CPT: 2.3%

Results for COc1ccc(S(=O)(=O)Nc2ccc3c(c2)N(C(C)=O)CCC3)cc1OC ?
IL-1B inflam inh: -4.1; TDP1 cell noCPT: inconclusive; ELG1 repair inh: 0.0%; Giardia kill: 8.7; TDP1 cell CPT: inconclusive

What do the screens show for `COc1cc2c(cc1OC)C(C)=NCC2`?
TDP1 block: 4.8%; IL-1B inflam inh: -13.2; TDP1 cell noCPT: -1.8%; ELG1 repair inh: 8.4%; Giardia kill: -17.7; TDP1 cell CPT: 16.4µM*

Results for FC(F)Oc1ccc(N=C2SCC3CCCCN23)cc1 (stereo not given) ?
TDP1 block: -7.1%; IL-1B inflam inh: -17.4; TDP1 cell noCPT: 23.1µM*; ELG1 repair inh: inconclusive; Giardia kill: 23.9; TDP1 cell CPT: inconclusive

How did CN(C)c1ccc(CNC(=O)Cn2c(-c3cccs3)cc3cc(Cl)ccc32)cc1 do in these assays?
TDP1 block: 0.0%; TDP1 cell noCPT: inconclusive; TDP1 cell CPT: inconclusive

What do the screens show for `CC1=C(SCc2ccccc2)C(=O)c2ccccc2C1=O`?
IL-1B inflam inh: -69.9*; TDP1 cell noCPT: 3.26µM*; Giardia kill: 1.2; TDP1 cell CPT: 2.59µM*

Results for Cn1c(=O)[nH]c(=O)c2c1nc(Br)n2CCC(=O)c1ccccc1 ?
TDP1 block: 5.1%; IL-1B inflam inh: 13.0; TDP1 cell noCPT: 16.4µM*; ELG1 repair inh: -20.7%; Giardia kill: -13.3; TDP1 cell CPT: inconclusive

How did Cc1cc(C)c(/C=C/c2onc(C)c2S(=O)(=O)N2CCC(C(=O)Nc3ccc(Cl)c(C(F)(F)F)c3)CC2)c(C)c1 do in these assays?
TDP1 block: -0.6%; TDP1 cell noCPT: 5.8µM*; TDP1 cell CPT: 4.11µM*

What do the screens show for `CCN(CC)C(=O)C1=C(C)N(Cc2ccc(OC)cc2)C(=O)C(CC(=O)NCc2cccc3ccccc23)C1` (stereo not given)?
IL-1B inflam inh: -3.1; TDP1 cell noCPT: 23.1µM*; TDP1 cell CPT: inconclusive

Results for COC(=O)c1sc2cccc(F)c2c1S(=O)(=O)NCc1ccc(Cl)cc1 ?
TDP1 block: 5.8%; TDP1 cell noCPT: 10.6%; TDP1 cell CPT: -0.1%

What do the screens show for `COc1cccc(C(Nc2ccccc2)c2ccc3ccc(C)nc3c2O)c1` (stereo not given)?
IL-1B inflam inh: 55.4; TDP1 cell noCPT: 5.17µM*; TDP1 cell CPT: 5.8µM*

How did CCOC(=O)Cc1c(-c2cccc(Cl)c2)nc2c3ccccc3ccn12 do in these assays?
IL-1B inflam inh: 2.5; TDP1 cell noCPT: 20.6µM*; TDP1 cell CPT: inconclusive

How did Cc1ccc(-c2nc(=S)c3c(n2Cc2cccnc2)CC(C)(C)OC3)cc1 do in these assays?
IL-1B inflam inh: -15.7; TDP1 cell noCPT: 1.0%; ELG1 repair inh: -4.8%; Giardia kill: 1.5; TDP1 cell CPT: 16.0%

Results for COc1ccc(-c2nc(N/N=C(\C)c3ccc(O)cc3)c3ccccc3n2)cc1 ?
TDP1 block: 2.7%; IL-1B inflam inh: -8.2; TDP1 cell noCPT: 7.31µM*; ELG1 repair inh: inconclusive; Giardia kill: inconclusive; TDP1 cell CPT: 20.6µM*

How did COC(=O)CSc1nc(N)c2c3c(sc2n1)C(c1ccccc1)SC(c1ccccc1)C3 (stereo not given) do in these assays?
TDP1 block: 8.5%; IL-1B inflam inh: -99.7*; TDP1 cell noCPT: 2.59µM*; ELG1 repair inh: -8.2%; Giardia kill: -21.1; TDP1 cell CPT: 4.11µM*

Results for O=C(Nc1nccs1)C1CCN(S(=O)(=O)c2ccccc2)CC1 ?
TDP1 block: 1.9%; IL-1B inflam inh: 0.9; TDP1 cell noCPT: -2.9%; ELG1 repair inh: -0.4%; Giardia kill: 4.1; TDP1 cell CPT: 2.6%

How did Cc1ccc(S(=O)(=O)NCc2ccccc2)cc1C(=O)N(C)CC(=O)Nc1c(Cl)cccc1Cl do in these assays?
IL-1B inflam inh: -12.9; TDP1 cell noCPT: inconclusive; ELG1 repair inh: inconclusive; Giardia kill: -1.3; TDP1 cell CPT: 23.1µM*

How did COc1ccc(CCNc2nc(SCc3ccc(F)cc3)nc3ccccc23)cc1OC do in these assays?
TDP1 block: 0.5%; TDP1 cell noCPT: 7.31µM*; TDP1 cell CPT: 7.31µM*

Results for COC(=O)Cn1cc(C(=O)c2ccco2)c2ccccc21 ?
TDP1 block: 1.1%; IL-1B inflam inh: 6.3; TDP1 cell noCPT: -3.4%; ELG1 repair inh: 16.4%; Giardia kill: -9.8; TDP1 cell CPT: -14.5%

What do the screens show for `COCC(C)N1CCC(n2nccc2NC(=O)c2ccccc2Cl)CC1` (stereo not given)?
IL-1B inflam inh: 5.6; TDP1 cell noCPT: 0.0%; Giardia kill: -1.4; TDP1 cell CPT: -1.4%

Results for CCOc1ccc(S(=O)(=O)c2c(C(=O)c3ccc(CC)cc3)cnc3ccc(C)cc23)cc1 ?
TDP1 block: 6.8%; TDP1 cell noCPT: 23.1µM*; TDP1 cell CPT: inconclusive

How did CC(C)(C)OC(=O)N1CCC(c2c(C(=O)NCC3CCN(C4CCCC4)C3)cnn2-c2ccccc2Cl)CC1 (stereo not given) do in these assays?
TDP1 block: 0.8%; IL-1B inflam inh: -13.6; TDP1 cell noCPT: inconclusive; ELG1 repair inh: 9.1%; Giardia kill: -25.7; TDP1 cell CPT: inconclusive

What do the screens show for `CCOc1nsc(OCC)n1`?
TDP1 block: 6.8%; IL-1B inflam inh: 20.2; TDP1 cell noCPT: 0.1%; ELG1 repair inh: -11.0%; Giardia kill: -7.2; TDP1 cell CPT: 2.2%

Assay outcomes deposited in PubChem BioAssay by National Center for Advancing Translational Sciences (NCATS).
